The values below come from PubChem BioAssay (EPA / NIEHS).

Activity calls are given as the source filed them. The calls were made as follows: active = hit-call score of the fitted dose curve at least 0.9, where 1 is the maximum; inactive = score below 0.9.

Read-out in the assay: ABC Transporter (ABCB11), ABCB11 (gene 8647)
The assay can be described thus: LTEA_HepaRG_ABCB11: Life Technologies and Expression Analysis (LTEA) Assay for ABC Transporter (ABCB11) using HepaRG (AID 2283463). The following applies: mRNA level, 48 h; actives raise or lower the signal. As for the experimental part: LTEA_HepaRG is a cell based, multiplexed-readout assay that uses HepaRG, a human liver cell line, with measurements taken at 48 hours after chemical dosing on a 96-well plate.LTEA_HepaRG_ABCB11 is one of 102 assay component(s) measured in the LTEA HepaRG cell culture assay. It is a marker of Steatosis/NR mediated transport.Data from the assay component LTEA_HepaRG_ABCB11 was analyzed into 1 endpoint. This assay endpoint, LTEA_HepaRG_ABCB11, was analyzed with bidirectional fitting relative to DMSO as the negative control and baseline of activity. Using a type of inducible reporter, measures of mRNA induction for gain or loss-of-signal activity can be used to understand regulation of transcription factor activity. To generalize the intended target to other relatable targets, this assay endpoint is annotated to the transporter intended target family, where the subfamily is ABC transporter.
A total of 1060 chemcials from the ToxCast library were tested in eight-point concentration-response experiments. Cell culture and cytotoxicity assays were conducted at Thermo Fisher Scientific's Custom Services facility (Madison, WI). A single lot of human HepaRG cells (Thermo Fisher Scientific, Frederick, MD) was used for the cell culture experiments. 96-well format collagen type I coated plates of human HepaRG cells were prepared using established methods. Briefly, cryopreserved HepaRG cells were thawed, plated at a density of approximately 100,000 cells/well in HepaRG Thaw, Plate, and General Purpose media (HPRG770, Thermo Fisher Scientific), and incubated for 48 hours. 0.5% DMSO was selected as vehicle control to balance the requisite need of DMSO in HepaRG cultures to maintain differentiation (for example, baseline metabolism, proportions of hepatocytes vs. cholangiocytes), while enabling further hepatic receptor pathway activation (for example, PXR and CAR) in response to chemical exposure. 48 hours after plating, the culture medium was replaced with HepaRG Serum-Free Incudtion Media. Cells were exposed to each test chemical in duplicate and maintained in CO2 incubators for another 48 hours. Chemical plates were thawed to room temperature and 200x concentrations of treatment groups were prepared. 8-point conentration-reponse curves were made with the highest exposure at 100 uM, followed by half-log dilutions, all in 0.5% DMSO. Each test plate contained variouse controls, induction positive controls (1mM phenobarbital), cytotoxicity positive controls ([…] aflatoxin B1), vehicle controls (0.5% DMSO), and total lysis controls (0.5% DMSO). Cell morphology images were taken using an Essen IncuCyte FLR automated microscope, with six 96-well plates imaged in about 24 minutes. Images were captured and exported and JPEG files. Spent culture media was transfered to black-well plates for the LDH assay, and remaining media was sorted at -80 C for later use. Cells were treated with RLT buffer and frozen until shipped for gene expression analysis. Total RNA was isolated from the cell suspension in 75 uL of Buffer RLT (Qiagen, Germantown, MD 20874) by Quintiles/Expression Analysis (Durham, NC) using a custom isolation procedure. Total RNA from each plate well was transferred to a preamplification plate. Fluidigm's 96.96 Dynamic ArrayTM (Fluidigm, Amsterdam, the Netherlands) technology was used for gene expression analyses by quantitative reverse transcription polymerase chain reaction (qRT-PCR, performed by Quintiles/Expression Analysis, Durham, NC)89. Standard TaqManTM Assays (Applied Biosystems/ThermoFisher Scientific, Foster City, CA) were used to assess the expression of 93 genes selected based on their selectivity and sensitivity to important hepatic receptors known to be modulated by environmental chemicals; importance in human hepatocyte functionality; and hepatotoxicity. […]
Consider `CC(C)(C)OOC(C)(C)C`, for which the compound was classed as inactive. As for `CC(Cl)(Cl)C(=O)O`, the outcome was inactive. For the compound `CCCN(CCC)c1c([N+](=O)[O-])cc(C(C)C)cc1[N+](=O)[O-]`, the outcome was inactive. Take `CCCCc1ccccc1`: the outcome was inactive. In the case of `c1ccc(OP(Oc2ccccc2)Oc2ccccc2)cc1`, the compound was classed as inactive. The result for `O=P1(N(CCCl)CCCl)NCCCO1` (stereo not given) reads “inactive”.

In the case of `CCCCCCCc1ccc(O)cc1`, the compound was classed as inactive. With `Cc1cccc(N)c1`, the compound was called inactive. The result for `CC(Cc1ccc(OCC(=O)O)cc1)NCC(O)c1csc(C(F)(F)F)n1` (stereo not given) reads “inactive”; that for `Nc1ccc2ccccc2c1`, “inactive”. In the case of `ClC(Cl)(Cl)c1ccccc1`, the compound was called inactive.

With `CSC(C)(C)C=NO`, the compound was classed as inactive. Regarding `CCCCN(CCCC)SN(C)C(=O)Oc1cccc2c1OC(C)(C)C2`, the result was inactive. In the case of `ClC1=C(Cl)C2(Cl)C3C(Cl)C(Cl)CC3C1(Cl)C2(Cl)Cl` (stereo not given), the compound was called inactive. The result for `CCN(CC)c1ccccc1` reads “inactive”; that for `COCCOCCO`, “inactive”.

Consider `CCC1(c2ccccc2)C(=O)N=C(O)NC1=O` (stereo not given), for which the compound was classed as inactive. As to `CCOS(=O)(=O)OCC`, the compound was called inactive. For the compound `[N-]=[N+]=[N-]`, the compound was called inactive. `Cc1ccc(N)cc1N`: the result was inactive. With `O=[N+]([O-])c1ccccc1`, the compound was classed as inactive. Consider `CCC(C)(C)c1ccc(O)cc1`, for which the call was inactive. In the case of `CCOP(=S)(Oc1ccc([N+](=O)[O-])cc1)c1ccccc1` (stereo not given), the compound was called inactive.

As for `CN(C)C(=O)Cl`, the compound was classed as inactive. As for `OCC1CO1` (stereo not given), the entry is “inactive”; as for `CCCCN(CCCC)N=O`, “inactive”; as for `ClC(Cl)c1ccccc1`, “inactive”. The result for `O=C(O)C1C(C(=O)O)C2(Cl)C(Cl)=C(Cl)C1(Cl)C2(Cl)Cl` (stereo not given) reads “inactive”. In the case of `CCOC(=O)c1ccccc1C(=O)OCC`, the compound was called inactive. `O=P(Oc1ccccc1)(Oc1ccccc1)Oc1ccccc1`: the compound was classed as inactive. Take `c1nc[nH]n1`: the compound was called inactive. Consider `CCOc1ccc(C(C)(C)COCc2cccc(Oc3ccccc3)c2)cc1`, for which the call was inactive. Take `Nc1ccc(Cl)cc1`: the outcome was inactive. Take `Cc1ccc([N+](=O)[O-])cc1C`: the result was inactive. On to `O=[N+]([O-])c1ccc(Cl)c(Cl)c1`, for which the compound was classed as inactive. Take `c1cc2c3c(cccc3c1)CC2`: the outcome was inactive. As to `Nc1cc2c3c(c1)C(c1ccccc1)=N[C@@H](NC(=O)c1cccnc1)C(=O)N3CC2`, the result was inactive. In the case of `O=C(O)C(Cl)Cl`, the result was inactive. For the compound `CCNc1nc(Cl)nc(NC(C)(C)C)n1`, the call was inactive. For `CCOP(=S)(OCC)SCSCC`, the call was inactive.
